Measured values taken from PMC4552634, “A New Set of Chemical Starting Points with Plasmodium falciparum Transmission-Blocking Potential for Antimalarial Drug Discovery” (PLoS ONE, 2015).
Read-outs that look alike come from different tables or passages of the source. Hit rate of the full screen: of about 13,000 compounds, about 3,200 (25%) showed an effect of 50% or more. The list shows a part of the results.

System: P. falciparum stage V gametocytes
Parameters: BacTiter-Glo ATP luminescence viability of purified stage V gametocytes in 384-well plates, per cent inhibition versus DMSO
Details: 48 h, 5 µM, inhibitor

In the case of `Oc1ccccc1CCNC1CCc2ccccc2C1` (stereo not drawn) [TCMDC-137890], the “% Inhibition” value is reported as 12.83%.

`O=C(NC1CC1)c1ccc(N2CCC(c3ccccc3)CC2)nc1` [TCMDC-134590] was tested, and the “% Inhibition” value was 17.19%.

With `COC(=O)c1cccc(CNCc2ccc(-c3ccc(-c4nc5cccc(C)c5[nH]4)cc3)cc2)c1.O=C(O)C(F)(F)F` [TCMDC-132957] the “% Inhibition” value was 77.27%.

In the case of `CC1CN(Cc2cccc(F)c2)CCN1c1ccc(NC(=O)c2ccc(F)cc2)cc1` (centres unmarked) [TCMDC-135017], the “% Inhibition” value is reported as -0.6551%.

`Cc1cc(C(F)(F)F)cc(-n2ncc(-c3ccc(C(=O)NCc4ccccc4N)cc3)c2N)n1` [TCMDC-136658] was tested, and the “% Inhibition” value was -13.23%.

`O=C(c1cc(-c2cccs2)[nH]n1)N1CCN(S(=O)(=O)c2ccc(Cl)s2)CC1` [TCMDC-124701] was tested, and the “% Inhibition” value was 26.12%.

With `COC(=O)c1ccc(OCC(C)NCC(O)c2cccc(C(F)(F)F)c2)cc1` (centres unmarked) [TCMDC-131464] the “% Inhibition” value was 25.27%.

For `CS(=O)(=O)NCCCNCc1cccc(-c2ccc(-c3nc4cc(C(F)(F)F)ccc4[nH]3)s2)c1.O=C(O)C(F)(F)F` [TCMDC-133083], the “% Inhibition” value was -25.93%.

`COc1ccc(OC)c(Cc2c(C)nc3nc(N)nc(N)c3c2C)c1` [TCMDC-137651] was tested, and the “% Inhibition” value was -0.1524%.

In the case of `O=[N+]([O-])c1ccccc1/C=N/Nc1ccnc2cc(Cl)ccc12` [TCMDC-123965], the “% Inhibition” value is reported as -67.83%.

`Cc1cc(N(C)C)nc(Nc2ccc(NC(=O)c3ccccc3Cl)cc2)n1` [TCMDC-124722] was tested, and the “% Inhibition” value was -1.9%.

For `O=C(NC1CC1)c1ccc(N2CCOc3ccc(Cl)cc32)s1` [TCMDC-125270], the “% Inhibition” value was 3.185%.

`CC(C)c1ccc(CN2CCC(CNC(=O)c3cc(-c4ccc(N(C)C)cc4)cs3)C2)cc1` (centres unmarked) [TCMDC-134440] was tested, and the “% Inhibition” value was 77.06%.

For `O=S(=O)(Nc1cccc(CCN2CCC(N3CCCCC3)CC2)c1)c1ccccc1C(F)(F)F` [TCMDC-134070], the “% Inhibition” value was 2.875%.

For `COc1cc(C(=O)NC2CCN(Cc3ccccc3)CC2)ccc1-c1nc2cc(Cl)c(C)cc2[nH]1` [TCMDC-140028], the “% Inhibition” value was -62.59%.

`CCC(C)c1ccc(Nc2nc(C)cc(N(CC)CCCN3CCCCC3)n2)cc1` (centres unmarked) [TCMDC-132456] was tested, and the “% Inhibition” value was -18.05%.

For `CCOC(=O)c1c(CNc2ccncc2)n(C)c2cc(Br)c(OC(C)=O)cc12` [TCMDC-125700], the “% Inhibition” value was -53.66%.

`CCNc1cc(C(=O)N[C@@H](Cc2ccccc2)[C@H](O)CNCc2cccc(OC)c2C)cc(N2CCCCS2(=O)=O)c1` [TCMDC-132413] was tested, and the “% Inhibition” value was 37.46%.

In the case of `Cc1ccc(NC(=O)Nc2ccc(I)c(OCCN(C)C)c2)cc1Cl` [TCMDC-139122], the “% Inhibition” value is reported as -20.44%.

In the case of `COc1ccccc1N(C)CCNc1cc(C)nc(Nc2ccc(C)cc2)n1` [TCMDC-133456], the “% Inhibition” value is reported as -44.09%.

`Cc1cnc(C(=O)Nc2cccc(-c3ccc(-c4nc5ccc(F)cc5[nH]4)cc3)c2)cn1` [TCMDC-137029] was tested, and the “% Inhibition” value was 23.15%.

`Cc1cccc(C)c1CNc1nc(N2CCOCC2)cc2c(C)c(C)[nH]c12` [TCMDC-134210] was tested, and the “% Inhibition” value was 43.54%.

With `COc1cc(NC(=O)/C=C/c2ccc(-c3ccccc3)cc2)ccc1OCCN(C(C)C)C(C)C` [TCMDC-139961] the “% Inhibition” value was -1.594%.

With `CCN(CC)CCCN(CCCN(CC)CC)c1cc(C)nc(Nc2ccc(Br)cc2)n1` [TCMDC-138007] the “% Inhibition” value was 66.18%.

`Cc1nnc2c(NC(=O)NC3CCCC3)cc3ccc(-c4cccc(CN(C)C)c4)cc3n12` [TCMDC-136731] was tested, and the “% Inhibition” value was 62.95%.

With `O=C(/C=C/c1ccc(Cl)cc1Cl)NCCCCCN1CCC(c2c[nH]c3ccccc23)CC1` [TCMDC-139696] the “% Inhibition” value was 89.84%.

For `O=C(Nc1cccc(C(F)(F)F)c1)c1ccc(S(=O)(=O)NCC2CCCN2CC2CCCCC2)cc1` (centres unmarked) [TCMDC-133689], the “% Inhibition” value was -36.87%.

In the case of `O=C(Nc1ccc(F)cc1)c1ccc(C(=O)NC2CCN(CC3CCCCC3)CC2)cc1` [TCMDC-136749], the “% Inhibition” value is reported as -13.8%.

For `Cc1cc(O)c(CNC2CCCCC2)cc1C` [TCMDC-137589], the “% Inhibition” value was -0.1252%.

For `COc1cc(CNc2ncc(-c3ccsc3)c(-c3nccs3)n2)cc(OC)c1` [TCMDC-124844], the “% Inhibition” value was 31.51%.

For `CC(C)CCNC(=O)c1cnc2c(O)cccc2c1Nc1cccc(NC(=O)c2ccc(F)cc2)c1.O=C(O)C(F)(F)F` [TCMDC-139606], the “% Inhibition” value was 111.5%.

In the case of `CN(C)Cc1ccc(-c2cccc(NC(=O)c3ccc(Cl)cc3)c2)cc1` [TCMDC-132632], the “% Inhibition” value is reported as 4.982%.

`COCCn1c(C)cc(C(=O)CN2C(=O)NC(C)(c3ccc(C(C)(C)C)cc3)C2=O)c1C` (stereo not drawn) [TCMDC-125434] was tested, and the “% Inhibition” value was 51.6%.

`O=C(NC1CCN(Cc2ccc(Cl)cc2)CC1)c1cn(-c2ccccc2)nc1-c1cccnc1` [TCMDC-125254] was tested, and the “% Inhibition” value was -34.02%.

For `Cc1cc(C(=O)Nc2ccc(OCc3ccccc3)cc2)on1` [TCMDC-124596], the “% Inhibition” value was 15.42%.

With `O=C(/C=C/c1ccc(Cl)c(Cl)c1)NCCCCCN1CCC(c2c[nH]c3ccccc23)CC1` [TCMDC-139172] the “% Inhibition” value was 95.4%.

`O=C(O)C(F)(F)F.O=C1CCCN1CCCNCc1cccc(-c2ccc(-c3nc4cc(C(F)(F)F)ccc4[nH]3)s2)c1` [TCMDC-132757] was tested, and the “% Inhibition” value was -29.57%.

With `O=C(Nc1ccc2nccc(N3CCN4CCC[C@H]4C3)c2c1)c1ccc(Cl)c(Cl)c1` [TCMDC-139628] the “% Inhibition” value was 19.58%.

For `CC[C@H]1CN(CCCC(=O)c2ccccc2)CC[C@H]1CCCc1ccnc2ccc(OC(=O)c3ccccc3)cc12` [TCMDC-131478], the “% Inhibition” value was 92.9%.

For `Clc1ccc2c(NCc3ccc4c(c3)OCO4)ccnc2c1` [TCMDC-125106], the “% Inhibition” value was -11.41%.

With `CN1CCN(c2cc3c(Nc4ccc5c(cnn5Cc5ccccc5)c4)ncnc3cn2)CC1` [TCMDC-137767] the “% Inhibition” value was 5.484%.

For `NC(N)=Nc1ccc(CCc2ccc(N=C(N)N)cc2)cc1` [TCMDC-137701], the “% Inhibition” value was -9.941%.

`Cc1cccc2nc(-c3ccc(-c4ccc(CNCc5ccc(S(C)(=O)=O)cc5)cc4)cc3)[nH]c12.O=C(O)C(F)(F)F` [TCMDC-132905] was tested, and the “% Inhibition” value was 55%.

`O=C(O)CCSc1ncnc2nc[nH]c12` [TCMDC-125870] was tested, and the “% Inhibition” value was -3.326%.

`CCN1CCC(N2CCC(n3c(C)nc4cc(C(F)(F)F)ccc43)CC2)CC1` [TCMDC-124671] was tested, and the “% Inhibition” value was 0.4186%.

`O=C(Nc1ccon1)c1cc(-c2cccnc2)nc2ccc(Cl)cc12` [TCMDC-124360] was tested, and the “% Inhibition” value was -4.584%.

`COc1ccc(F)cc1-c1ccccc1CNC(=O)c1cnn(-c2ccc([N+](=O)[O-])cc2)c1C(F)(F)F` [TCMDC-136460] was tested, and the “% Inhibition” value was -26.92%.

For `Cn1nc(C(F)(F)F)c(-c2ccc(Br)cc2)c1NC(=O)Cc1ccccc1F` [TCMDC-123792], the “% Inhibition” value was 91.27%.

With `Cc1cccc2nc(-c3ccc(-c4ccc(NC(=O)c5cncn5C)cc4)s3)[nH]c12` [TCMDC-137067] the “% Inhibition” value was 9.475%.

In the case of `O=c1c2ccccc2[nH]c2nc3ccccc3c(Nc3ccccc3)c12` [TCMDC-141996], the “% Inhibition” value is reported as 28.3%.

For `O=C(Nc1ccc(-c2ccc(-c3nc4cc(C(F)(F)F)ccc4[nH]3)s2)cc1)c1ccoc1` [TCMDC-136842], the “% Inhibition” value was -23.12%.

With `COc1ccc2nc(C)cc(NN=Cc3ccc(Cl)cc3)c2c1` [TCMDC-123971] the “% Inhibition” value was 99.29%.

With `COc1ccc(-c2ccc(NC(=O)c3ccc(C#N)cc3)cc2)cc1CN1CCNCC1` [TCMDC-132516] the “% Inhibition” value was 43.65%.

In the case of `O=S1(=O)NC2(CCN(CCc3ccc(Cl)cc3)CC2)Nc2cc(F)cc(F)c21` [TCMDC-124990], the “% Inhibition” value is reported as -19.76%.

`O=c1[nH]ccc2nc(N[C@@H]3CCNC3)nc(Nc3cccc(S(=O)(=O)N4CCOCC4)c3)c12` [TCMDC-135047] was tested, and the “% Inhibition” value was 89.83%.

In the case of `COc1ccc2nc(C)cc(Nc3ccc(Oc4ccc(Cl)cc4)c(Cl)c3)c2c1` [TCMDC-123477], the “% Inhibition” value is reported as -13.35%.

`Cc1cc(-c2nc3ccc(N4CCN(C)CC4)cc3[nH]2)nn1Cc1cc(Cl)ccc1OCC(C)C` [TCMDC-136722] was tested, and the “% Inhibition” value was 42.92%.

For `COC(=O)c1ccc(CC(C)NCC(O)c2cccc(C(F)(F)F)c2)cc1C` (centres unmarked) [TCMDC-131470], the “% Inhibition” value was 8.047%.

For `CC(=O)N[C@H](C(=O)Nc1ccc(-c2ccc(-c3nc4cc(C(F)(F)F)ccc4[nH]3)s2)cc1)C(C)C` [TCMDC-136852], the “% Inhibition” value was -48.64%.

With `COC(=O)c1ccc(CCC(C)NCC(O)c2cccc(C(F)(F)F)c2)cc1` (stereo not drawn) [TCMDC-131440] the “% Inhibition” value was 17.3%.

`CN1CCN(c2ccc(CNc3ccc4ncc(-c5ccc(OC(F)(F)F)cc5)n4n3)cc2)CC1` [TCMDC-136689] was tested, and the “% Inhibition” value was -0.7792%.

With `FC(F)(F)c1cc(Nc2ncnc3ccc(Br)cc23)ccc1OCc1ccccc1` [TCMDC-131923] the “% Inhibition” value was 9.607%.

In the case of `Cc1cccc2[nH]c(-c3cccc(-c4ccc(NC(=O)NC(C)C)cc4)c3)nc12` [TCMDC-133251], the “% Inhibition” value is reported as -14.46%.

For `CCC(CC(NCCCCNC(=O)c1ccc(NC(=O)c2ccc(Cl)cc2)cc1)c1ccccc1)c1ccccc1OC` (centres unmarked) [TCMDC-138580], the “% Inhibition” value (% Inhibition) was -0.1612%.

With `CCN(CC)CCN(Cc1ccc(-c2ccc(C(F)(F)F)cc2)cc1)C(=O)Cn1c(SCc2ccc(F)cc2)nc(=O)c2sccc21` [TCMDC-140572] the “% Inhibition” value was 78.9%.

`Cc1nnsc1C(=O)Nc1cccc(-c2ccc(-c3nc4cccc(C)c4[nH]3)s2)c1` [TCMDC-137091] was tested, and the “% Inhibition” value was 82.4%.

With `N#CC(c1ccc(Br)cc1)c1ccc2c(C(F)(F)F)cc(C(F)(F)F)nc2n1` (stereo not drawn) [TCMDC-123754] the “% Inhibition” value was 9.304%.

In the case of `Cc1cc(NC2CCN(CC3CCCCC3)C2)nc(Nc2ccc(Cl)cc2)n1` (stereo not drawn) [TCMDC-137018], the “% Inhibition” value is reported as 51.98%.
